USP17 block: inhibitors of human USP17 deubiquitinase; purified USP17, Ub-rhodamine cleavage fluorescence, 3 h; A8MUK1; AID 1645855; inhibition, % at 50 µM; hit rate 6.5% among 47,000
USP28 inh: blocks human USP28 ubiquitin-rhodamine cleavage; Q96RU2; purified USP28, Ub-rhodamine cleavage fluorescence, 30 min; inhibition, % at 25 µM; hit rate 3% among 47,000; AID 1645857
Target sequence (Q96RU2 whole entry, looked up): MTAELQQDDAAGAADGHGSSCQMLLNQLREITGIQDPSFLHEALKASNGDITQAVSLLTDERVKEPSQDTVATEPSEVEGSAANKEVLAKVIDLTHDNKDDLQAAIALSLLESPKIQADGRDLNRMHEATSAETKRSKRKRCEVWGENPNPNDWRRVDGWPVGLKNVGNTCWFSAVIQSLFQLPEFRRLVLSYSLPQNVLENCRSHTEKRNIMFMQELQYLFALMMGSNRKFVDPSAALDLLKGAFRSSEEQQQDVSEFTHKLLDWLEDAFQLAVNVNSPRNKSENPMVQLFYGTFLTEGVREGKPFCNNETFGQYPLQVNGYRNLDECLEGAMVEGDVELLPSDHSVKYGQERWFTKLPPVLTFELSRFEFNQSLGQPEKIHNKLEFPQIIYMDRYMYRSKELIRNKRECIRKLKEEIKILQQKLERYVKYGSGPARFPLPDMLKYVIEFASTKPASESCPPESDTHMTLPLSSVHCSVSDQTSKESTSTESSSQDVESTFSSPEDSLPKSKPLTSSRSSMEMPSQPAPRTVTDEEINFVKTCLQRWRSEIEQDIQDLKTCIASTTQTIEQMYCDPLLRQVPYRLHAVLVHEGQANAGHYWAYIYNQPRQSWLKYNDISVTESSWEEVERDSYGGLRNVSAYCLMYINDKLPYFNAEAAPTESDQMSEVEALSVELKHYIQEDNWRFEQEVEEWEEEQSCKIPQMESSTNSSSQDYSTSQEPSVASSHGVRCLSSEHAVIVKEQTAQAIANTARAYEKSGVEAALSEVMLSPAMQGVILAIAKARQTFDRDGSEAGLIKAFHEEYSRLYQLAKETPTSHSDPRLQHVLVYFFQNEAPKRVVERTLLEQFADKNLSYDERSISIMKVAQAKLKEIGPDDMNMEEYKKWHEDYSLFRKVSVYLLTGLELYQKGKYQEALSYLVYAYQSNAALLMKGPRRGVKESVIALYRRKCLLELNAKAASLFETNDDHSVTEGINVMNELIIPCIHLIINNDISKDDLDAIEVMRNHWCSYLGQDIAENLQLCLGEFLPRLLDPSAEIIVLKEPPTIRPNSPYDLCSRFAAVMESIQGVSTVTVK
USP30 block: blocks human USP30 ubiquitin-rhodamine cleavage; Q70CQ3; purified USP30, Ub-rhodamine cleavage fluorescence; inhibition, % at 25 µM; hit rate 5.3% among 47,000; AID 1645860
OTUD3 inh: inhibitors of human OTUD3 deubiquitinase; purified OTUD3, Ub-rhodamine fluorescence, 2 h; inhibition, % at 25 µM; hit rate 0.7% among 47,000
Active calls of the source: *; x = no result shown. Only some compounds are listed: those with a hit (about 12% of all), similar ones and a draw of the others. Cut-off read from the data, not from the text of the source: active = inhibition above about 30%; inactive = the rest.

SMILES	USP17 block	USP28 inh	USP30 block	OTUD3 inh
O=C(/C=C/c1ccc(F)cc1)N1CCC(Cc2ccccc2)CC1	35.9*	32.7*	51.4*	24.3
O=C(COc1ccc(Cl)cc1)N1CCc2cc3ccccc3nc21	65.5*	2.3	-13.9	8.3
Cc1cc2n(n1)[C@@H](C(F)(F)F)C[C@@H](C1CCN(C(=O)Cc3sc(C)nc3C)CC1)N2	-21.5	-4.6	-7.9	-4.7
COc1ccc(Cl)cc1N(C)C(=O)c1noc2c1CCc1sccc1-2	20.5	22.7	33.8*	17.8
Cc1ccc(Cl)c(-n2nnc(C(=O)Nc3ccccc3C#N)c2C)c1	56.1*	6.3	30.2*	-4.6
O=C(CN(Cc1ccc(Cl)cc1)S(=O)(=O)c1ccc(Cl)cc1)N1CCOCC1	20.6	16.4	63.4*	15.6
COc1ccc(CNS(=O)(=O)c2ccc3[nH]c(=O)ccc3c2)cc1	46.9*	x	x	0.6
O=C(Nc1ccc(Cl)cc1)C1C2C=CC3(O2)C1C(=O)N(C1CC1)C3C(=O)NC1CCCCC1 (stereo unspecified)	36.3*	3.5	3.8	5.8
CCCN1Cc2cccc(C(=O)NCc3ccc(OC)cc3)c2C1=O	-21.2	10.6	1.3	-3.4
O=C(Oc1ccc(-n2cnnn2)cc1)c1ccccc1Br	33.4*	1.9	-0.4	2.5
COc1cc(OC)c(NC(=O)Cn2c(=O)n(Cc3ccccc3Cl)c(=O)c3cc(OC)c(OC)cc32)cc1Cl	29.0	36.2*	60.5*	24.1
O=C(CSc1nc2ccccc2[nH]1)c1ccccc1F	-36.6	3.0	3.1	-6.5
COc1ccc(CC(=O)N2CCN(c3ccc(Nc4ccccn4)nn3)CC2)cc1	x	36.8*	-0.1	-5.6
CCCN1C(=O)CCc2cc(NC(=O)c3ccccc3)ccc21	2.2	27.2	10.1	10.1
CCOc1ccc(-n2c(=O)c3sccc3n(CC(=O)Nc3cccc(C)c3)c2=O)cc1	1.1	-3.3	-0.3	2.4
O=C1NCC2(C/C=C/CCOc3ccccc31)CCN(Cc1ccncc1)CC2	-11.0	8.8	-0.1	-4.5
COC(=O)c1cc2c(ccn2C)n1CC(=O)N1CCN(c2ccccc2F)CC1	-16.6	-24.6	-132.0	-53.1
COc1ccc(C(CC(=O)Nc2ccccc2OC)n2cccc2)cc1 (stereo unspecified)	7.5	3.1	-8.8	-0.3
CSc1nc(SCC(N)=O)c2c3c(sc2n1)COC(C)(C)C3	61.1*	28.9	44.4*	18.5
Cc1cccc(NC(=O)Cn2c(-n3nc(C)cc3C)nc3c(c2=O)CCC3)c1	37.3*	-0.5	2.4	-1.5
CCCn1cc(-c2nccnc2CC2CCN(C(=O)C(C)(C)C)C2)cn1 (stereo unspecified)	7.3	-2.1	-1.9	0.2
CCOC(=O)c1cccc(NC(=O)Nc2cccn3nc(C)nc23)c1	-13.7	83.1*	14.3	-4.2
CCc1c(Cl)c(O)c(Cl)c(O)c1C(=O)O[C@H]1C(C)O[C@@H](OC/C2=C\C=C\CC(O)/C(C)=C/C(CC)C(O[C@@H]3OC(C)(C)[C@H](O)C(OC(=O)C(C)C)[C@@H]3O)/C(C)=C/C(C)=C/CC(C(C)O)OC2=O)[C@@H](OC)C1O (stereo partly specified)	2.4	85.1*	91.4*	32.0*
COc1ccc(CC(=O)Nc2cnc3ccc(C(=O)NCc4ccncc4)cn3c2=O)cc1	30.5*	2.2	-13.8	5.4
COc1ccccc1OCC(=O)Nc1ccc2c(c1)CN(C(=O)c1ccco1)CC2	32.8*	35.8*	21.6	10.2
SMILES	USP17 block	USP28 inh	USP30 block	OTUD3 inh
CCc1cc(=O)n(CC(=O)NCc2ccc(F)cc2)c(N2CCOCC2)n1	22.2	5.9	30.8*	12.5
CN1C(=O)COc2cc(-c3noc(C(=O)NC4CCCCC4)n3)ccc21	26.1	12.2	31.1*	12.9
C[C@@H](Nc1ncnc2c1CN(C1CCCNC1)C(=O)CN2C)c1ccccc1 (stereo partly specified)	-56.0	x	x	-2.8
Fc1cccc(Cc2nn[nH]n2)c1	6.1	2.5	18.2	10.2
CCCCNc1ncnc2c1sc1nc(CCCC)c3c(c12)CC(C)(C)OC3	44.9*	-4.2	14.2	1.9
CCOc1ccc(CC(=O)Nc2ccc(-c3cn4cccnc4n3)cc2)cc1	67.8*	43.8*	-22.0	-6.0
Cc1ccc(C)c(S(=O)(=O)N2CCCC2c2cc(C)on2)c1 (stereo unspecified)	5.6	10.8	27.9	1.9
COc1ccccc1N1C(=O)N(Cc2ccccc2C)c2ccccc2S1(=O)=O	x	-24.1	-24.6	-11.8
CSCCC(NC(=O)c1sccc1C)c1nnc2ccccn12 (stereo unspecified)	14.7	12.7	40.6*	11.7
COc1ccc(C2C(C(=O)Nc3ccccc3OC)=C(C)Nc3nnnn32)cc1Br (stereo unspecified)	74.4*	2.8	13.2	3.9
Cc1[nH]ncc1CN1CCOCC(Cc2cc(=O)[nH]cn2)C1 (stereo unspecified)	-12.4	-14.4	-21.2	-4.2
